SW480 rereplic = induces DNA re-replication in SW480 colon adenocarcinoma cells. 1.8% of 340,000 active. Potency, µM (highest dose often 46.1 µM), without a hit: at the highest dose re-replication activation, usual class: activators. SW480 DNA re-replication, Hoechst DNA content imaging, 48 h; also: % of control where 0% means no effect; nearly all actives have a fitted effect of over 55% in size
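SW480 cells exposed to compounds for 48 hr at 37 C, 5% CO2, then Hoechst-stained 40 min. Nuclear DNA content imaged by fluorescence scanning (405 nm excitation, 500-530 nm emission); re-replication scored as increased high-intensity nuclei.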
KB-V1 cytotox = KB-V1 MDR subline cytotoxicity | KB-V1 MDR cells viability, CellTiter-Glo, 72 h | Potency, µM (doses to about 46.1 µM), usual class: cytotoxic | 3.4% of 400,000 active; also: % is scaled to controls: 0 for no effect and ±100 for the full control effect; nearly all actives have a fitted effect of over 60% in size
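Following 72 h at 37 degrees C with compound, KB-V1 cell viability was read by CellTiter-Glo luminescence, medium being phenol-red-free DMEM plus 10% FBS; concentration-response parameters came from normalized, curve-fitted qHTS data.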
KB-3-1 cytotox = kills parental KB-3-1 adenocarcinoma cells; KB-3-1 viability, CellTiter-Glo ATP luminescence, 72 h; 1.4% of 400,000 active; Potency, µM (doses to about 46.1 µM), usual class: cytotoxic; also: % is scaled to controls: 0 for no effect and ±100 for the full control effect; nearly all actives have a fitted effect of over 60% in size
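Parental KB-3-1 viability, qHTS format: 72 h compound exposure, 37 °C; CellTiter-Glo; media-only wells and DMSO plates as controls; concentration-effect fits on corrected data.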
MCF10A rereplic = DNA re-replication induction in MCF 10a cells. 2.9% of 350,000 active. Potency, µM (series often up to 46.1 µM), for inactives: at the highest dose activity, positive = re-replication, hits mostly activators. MCF 10A DNA re-replication, Hoechst nuclear intensity, 48 h; also: % of control where 0% means no effect; nearly all actives have a fitted effect of over 50% in size
HT1080 IDH1KD tx = kills HT-1080 cells with IDH1 knockdown. HT-1080 IDH1 knockdown viability, ATP luminescence, 48 h. Potency, µM (highest dose often 46.1 µM), for the others: at the top dose activity, negative = toxicity, most hits filed as cytotoxic. 2% of 360,000 active. AID 686971;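 also: 0% = DMSO wells and -100% = cell-free medium wells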
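After a 2 h attachment period, IDH1KD HT-1080 cells took pin-transferred compound for 48 h at 37 °C; ATP-based luminescence after 10 min room-temperature reagent incubation reported viability.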
HT1080-NT tox = kills 2HG-producing HT-1080-NT fibrosarcoma cells; HT-1080-NT fibrosarcoma viability, CellTiter-Glo ATP luminescence, 48 h; Potency, µM (doses to about 46.1 µM), for inactives: top-dose activity, negative = less viability, actives largely listed as cytotoxic; 1.6% of 360,000 active; AID 686970;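 also: NT is the 2HG producing partner of a matched IDH1 knockdown line; 0% = DMSO-treated cells and -100% = media-only wells without cells; nearly all actives have a fitted effect of over 55% in size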
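Viability by CellTiter-Glo luminescence after 48 h compound exposure at 37C of HT-1080-NT cells (750/well, RPMI, 5% FBS). % activity scaled between DMSO wells and medium-only wells, then curve-fitted and categorized by curve class.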
Active calls of the source: *; i = inactive; u = inconclusive; x = not tested or not shown; [ ] = dose if it differs, or a comment. Only some compounds are listed: those with a hit (about 7.9% of all), similar ones and a draw of the others. Calls follow the shape of the dose curve; as a rule, active = well fitted curve in the direction sought with a large enough effect; inconclusive = small, poorly fitted or top-dose-only effect, or another doubt; inactive = no such curve, though single readings can be large; an effect the other way counts as inactive or inconclusive. Potency is read from the fitted curve at half-maximal effect.

SMILES	SW480 rereplic	KB-V1 cytotox	KB-3-1 cytotox	MCF10A rereplic	HT1080 IDH1KD tx	HT1080-NT tox
Cc1ccc(NC(=S)c2nc3ccccc3[nH]2)c(C)c1	1%	u	21µM*	u	-24%	-19%
COc1ccc(C(=O)c2ccc(Cl)cc2)c2ccccc12	u	u	u	9.2µM*	-28%	-24%
CCc1ccc(N2CC(C(=O)Nc3cccnc3)CC2=O)cc1 (stereo not given)	1%	i	i	1%	9%	12%
CCC(C)n1c(SCC(=O)Nc2ccccc2C(F)(F)F)nc2ccsc2c1=O (stereo not given)	10%	23µM*	i	10%	-20%	-26%
CN1CCN(C2CN(Cc3ccc(F)cc3)S(=O)(=O)C2)CC1 (stereo not given)	x	i	i	x	16%	18%
CCCCCCCCCCCC(CC1OC(=O)C1CCCCCC)OC(=O)C(CC(C)C)NC=O (stereo not given)	13%	x	x	5.3µM*	x	x
C/C(=N\NC(=O)c1ccc(CN2CCc3ccccc3C2)cc1)c1ccccc1O	21µM*	u	15µM*	23µM*	21µM*	u
O=C1/C(=C/c2ccccc2[N+](=O)[O-])COc2ccccc21	-349%[1.84 µM]	i	i	u	18µM*	8.2µM*
Cc1c(O)ccc(/C(Cc2ccc3ccccc3n2)=N\O)c1O	5%	u	16µM*	u	-3%	-2%
COc1ccc(-c2c[n+]3c(n2-c2ccc(C)cc2)CCCCC3)cc1	11%	u	1.8µM*	-3%	u	u
COc1cccc(-n2nc(C#N)c(Cl)cc2=O)c1	u	i	u	4.5µM*	15µM*	9.2µM*
Cc1ccc(CSCC(=O)N2CCOCC2)cc1	18%	i	i	u	14%	16%
CN(Cc1ccc(-n2cccn2)cc1)C(=O)c1cnn2c1NC(c1ccco1)CC2C(F)(F)F (stereo not given)	4%	4.6µM*	u	u	-7%	-8%
O=C(O)c1ccc(NC(=O)C2(c3ccccc3)CCOCC2)cc1	-2%	i	i	-3%	19%	16%
COc1ccc(-c2ccc(C#N)c(SCC(=O)NCCc3ccccc3)n2)cc1OC	3%	i	i	9%	3%	1%
Cc1ccc(N2C(=O)CC(Sc3ncccn3)C2=O)cc1C (stereo not given)	-1%	i	i	0%	12%	-3%
CCc1nnc(NC(=O)c2cc3c(s2)CCCCC3)s1	-9%	i	i	0%	-9%	-7%
Cc1ccc(NS(=O)(=O)c2ccc3c(c2)CCC(=O)N3)cc1	12%	i	i	-2%	2%	-4%
CCCc1nc2ccccc2c(=O)n1NC(=O)c1c(O)c2ccccc2n(C)c1=O	8%	5.8µM*	15µM*	15%	0%	0%
CCOc1ccc(C(=O)c2ccc(OCC)c(N)c2)cc1N	u	i	u	18µM*	-18%	-1%
COc1ccc(C(=O)Cc2ccc(OC)c(OC)c2)c(OC)c1	-5%	13µM*	i	-10%	7%	-9%
C=CCn1c(SCC(=O)Nc2ccc3c(c2)OCCO3)nnc1-c1ccco1	-3%	9.2µM*	i	17%	0%	3%
Cc1cc(NC(=O)C2CC(c3c(F)cccc3Cl)=NO2)n(-c2ccccc2)n1 (stereo not given)	-77%	i	i	2%	8%	-5%
O=C(NCc1ccco1)C1CCN(c2nc3ccccc3n2Cc2ccccc2F)CC1	0%	i	i	12%	-9%	11%
CCC1=Nc2cc(C(=O)NC(C)c3ccccc3)ccc2Sc2ccc(Cl)cc21 (stereo not given)	x	i	i	x	x	x
SMILES	SW480 rereplic	KB-V1 cytotox	KB-3-1 cytotox	MCF10A rereplic	HT1080 IDH1KD tx	HT1080-NT tox
COc1cc(OC)c(OC)cc1/C=N/NC(=O)CC1C(=O)NN=C1C (stereo not given)	-9%	u	i	-1%	19%	12%
CCOc1ccc(NC(=O)NCCN2C(C)CCCC2C)cc1 (stereo not given)	-10%	i	i	0%	7%	-1%
Cn1cc(C(=O)N2CCCCC2)c(=O)c2cc(S(=O)(=O)N3CCCC3)ccc21	16%	i	i	2%	6%	0%
CCC(c1nnnn1CS(=O)(=O)c1ccc(C)cc1)N1CCN(c2nc3ccccc3s2)CC1 (stereo not given)	u	4.1µM*	i	u	-2%	-4%
COc1cccc(CC2(CO)CCCN(Cc3c(C)cc(C)cc3-n3cccn3)C2)c1 (stereo not given)	0%	i	i	3%	u	u
CCc1cc2c(C)cc(=O)oc2cc1OC(=O)C1CCCN1C(=O)OC(C)(C)C (stereo not given)	18µM*	i	i	11%	3%	12%
Clc1ccc(-n2nnnc2-c2ccccc2)cc1	-2%	i	i	-19%	-15%	1%
COc1ccc(N2CCN(C(=O)COCC(=O)O)CC2)cc1	-4%	u	i	-1%	-13%	8%
CC(=O)c1cccc(NC(=O)CCS(=O)(=O)c2cc3c(cc2C)NC(=O)CO3)c1	-12%	i	u	-4%	-1%	4%
COc1cccc(C(=O)Nc2nc(-c3nnn(-c4cccc(Cl)c4C)c3C)ns2)c1	x	i	15µM*	x	x	x
CCc1nnc(NC(=O)CSc2nnc(-c3ccccc3O)n2-c2ccc(C)cc2C)s1	18µM*	18µM*	u	9.2µM*	u	4.6µM*
CN(C)C(=O)CSc1nc2ccccc2n1CC(=O)N1CCN(c2ccccc2)CC1	u	i	i	18%	5%	6%
C/C(=N\OCC(=O)Nn1c(C)nc2ccccc2c1=O)c1ccccc1	0%	16µM*	i	2%	13%	15%
CCc1nnc(NC(=O)c2ccc(Cl)c(S(=O)(=O)N3CCc4ccccc43)c2)s1	-6%	13µM*	21µM*	22%	-2%[9.24 µM]	-14%
COc1cc(OC)nc(Nc2nc(C(N)Cc3ccc(C(F)(F)F)cc3)cs2)n1 (stereo not given)	x	u	u	x	u	18µM*
CC(C)CC(COCc1cccc(Cl)c1)N1CCN(C(=O)c2ccc(C(F)(F)F)cc2)CCC1=O (stereo not given)	u	i	i	u	-25%	u
COC(=O)c1sc(NC(=O)c2ccco2)nc1C	-6%[9.22 µM]	i	i	-5%	-5%	5%
O=C(C[n+]1cc(-c2ccccc2)n2c1CCC2)Nc1nc(-c2ccccc2)cs1	-5%	i	16µM*	-6%	-10%	0%
CCCC1S/C(=N/N=C/c2ccc(OC)cc2)N(Cc2ccc(OC)cc2)C1=O (stereo not given)	-1%	16µM*	i	11%	-2%	-4%
Cc1ccc(NC(=O)c2ccccc2NS(=O)(=O)c2ccc(Cl)s2)cc1	u	7.3µM*	10µM*	9.2µM*	u	21µM*
CCCCn1c(SCC(=O)N2c3ccccc3Sc3ccccc32)nc2c1c(=O)n(C)c(=O)n2C	u	15µM*	16µM*	20%	u	-29%

Source: PubChem BioAssay (National Center for Advancing Translational Sciences (NCATS))
